Test results: PMC7826789 (International Journal of Molecular Sciences, 2021)

Tests used:
Details in all cases: Compound Concentration (nM):1000
YSK1 = system: T1, YSK1
T1 construct: gene STK25

YSK4 = system: T2, YSK4
T2 construct: gene MAP3K19

ZAK = system: ZAK
ZAP70 = system: ZAP70
p38-alpha = system: T3, p38-alpha
T3 construct: gene MAPK14

p38-beta = system: T4, p38-beta
T4 construct: gene MAPK11

p38-delta = system: T5, p38-delta
T5 construct: gene MAPK13

p38-gamma = system: T6, p38-gamma
T6 construct: gene MAPK12
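Further: KINOMEscan scanMAX binding as percent activity remaining versus control; lower means stronger binding.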

SMILES | Percent Control (YSK1) [%] | Percent Control (YSK4) [%] | Percent Control (ZAK) [%] | Percent Control (ZAP70) [%] | Percent Control (p38-alpha) [%] | Percent Control (p38-beta) [%] | Percent Control (p38-delta) [%] | Percent Control (p38-gamma) [%]
COc1ccc2cc(-c3c(-c4ccncc4)nc(-c4ccc(S(C)(=O)=O)cc4C)n3C)ccc2c1 [SB-633825] | 100 | 66 | 89 | 84 | 100 | 79 | 83 | 100
CC1=C(C(=O)Nc2ccc3[nH]ncc3c2)C(c2ccc(Cl)c(Cl)c2)CC(=O)N1 (stereo not shown) [GSK299115A] | 67 | 64 | 100 | 100 | 100 | 100 | 100 | 100
COc1cccc(-c2c[nH]c3c(N/N=C/c4ccncc4)ncnc23)c1 [GW814408X] | 65 | 0.7 | 17 | 89 | 100 | 100 | 100 | 100
C/C(Nc1ccc(S(N)(=O)=O)cc1)=C1/C(=O)Nc2ccccc21 [GW335962X] | 55 | 14 | 100 | 94 | 100 | 100 | 100 | 73
CCS(=O)(=O)c1ccc(OC)c(Nc2ncc(-c3cccc(F)c3)o2)c1 [GW621970X] | 79 | 90 | 82 | 86 | 100 | 100 | 100 | 100
COc1cc(N2CCN(C(C)C)CC2)ccc1Nc1nc(Nc2ccc(F)cc2C(=O)NC[C@@H](O)CO)c2cc[nH]c2n1 [GSK1392956A] | 89 | 34 | 93 | 86 | 100 | 100 | 100 | 91
Cl.O=S1CCN(Cc2ccc(-c3ccc4ncnc(Nc5ccc(OCc6ccccc6)c(F)c5)c4c3)o2)CC1 [GW576924A] | 81 | 100 | 100 | 100 | 100 | 100 | 100 | 99
O=C(Nc1n[nH]c2nc(-c3ccc(O)cc3)c(Br)cc12)C1CC1 [SB-725317] | 79 | 4.3 | 100 | 100 | 100 | 74 | 100 | 81
C[C@@H](Oc1cc(-n2cnc3ccc(OC4CCN(C)CC4)cc32)sc1C(N)=O)c1ccccc1Cl [GSK579289A] | 74 | 32 | 69 | 93 | 100 | 76 | 100 | 81
Cl.O=C(O[C@H]1CN[C@H](C#Cc2cc3ncnc(Nc4ccc5c(cnn5Cc5ccccc5)c4)c3s2)C1)N1CCOCC1 [GSK200398A] | 79 | 83 | 82 | 89 | 100 | 100 | 100 | 100
COc1cc2ncnc(Nc3ccc4c(cnn4Cc4ccccc4)c3)c2cc1OC.Cl [GW282449A] | 89 | 98 | 100 | 100 | 100 | 100 | 100 | 100
